The source made the active and inactive calls. The calls were made as follows: active = hit-call score of the fitted dose curve at least 0.9, where 1 is the maximum; inactive = score below 0.9.

Read-out in the first test: Cytochrome P450 (CYP1A1), CYP1A1 (gene 1543)
Nature of the test: LTEA_HepaRG_CYP1A1: Life Technologies and Expression Analysis (LTEA) Assay for Cytochrome P450 (CYP1A1) using HepaRG (AID 2283454). To be noted: mRNA level, 48 h; actives raise or lower the signal. In short, it runs like this:
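Induction of CYP1A1 mRNA in a human hepatic cell line was measured 48 h after dosing, with 1 mM phenobarbital as induction positive control and 0.5% DMSO vehicle as baseline for bidirectional curve fitting.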
For `COc1cccc(C(=O)NN(C(=O)c2cc(C)cc(C)c2)C(C)(C)C)c1C`, the AC50 (commonly the midpoint of the concentration-response curve, whichever way the signal moves) is 50 µM (active).

In the case of `O=C(O)c1cc(Oc2ccc(C(F)(F)F)cc2Cl)ccc1[N+](=O)[O-]`, the AC50 was 50 µM (active).

On to `Cc1cc(C2CC2)nc(Nc2ccccc2)n1`, for which the AC50 was 0.52 µM (active).

For the compound `CNC(=O)Oc1cccc2c1OC(C)(C)O2`, the outcome was inactive.

Regarding `CC(C1CC1)C(O)(Cn1cncn1)c1ccc(Cl)cc1` (stereo not given), the AC50 was 17 µM (active).

For `CSc1nnc(C(C)(C)C)c(=O)n1N`, the outcome was inactive.

As to `CCCOCC(=Nc1ccc(Cl)cc1C(F)(F)F)n1ccnc1`, the AC50 is 12.8 µM (active).

For the compound `COP(=O)(NC(C)=O)SC` (stereo not given), the call was inactive.

Regarding `CCOC(=O)COc1cc(-c2nn(C)c(OC(F)F)c2Cl)c(F)cc1Cl`, the AC50 is 50 µM (active).

Regarding `CN(C)C(=O)Nc1cccc(C(F)(F)F)c1`, the AC50 was 24.7 µM (active).

Consider `Nc1nc(N)nc(NC2CC2)n1`, for which the AC50 is 50 µM (active).

For `CN(C)NC(=O)CCC(=O)O`, the call was inactive.

As to `CNC(=O)ON=C(SC)C(=O)N(C)C`, the result was inactive.

With `CCc1cccc(C)c1N(C(=O)CCl)C(C)COC` (stereo not given), the AC50 was 62.6 µM (active).

On to `CCOP(=S)(OCC)Oc1ccc2c(C)c(Cl)c(=O)oc2c1`, for which the AC50 is 6.37 µM (active).

`CNc1cnn(-c2cccc(C(F)(F)F)c2)c(=O)c1Cl`: the AC50 was 3.99 µM (active).

On to `CC(C)[C@H](C(=O)O[C@H](C#N)c1cccc(Oc2ccccc2)c1)c1ccc(Cl)cc1`, for which the half-maximal activity concentration (AC50) is 34.8 µM (active).

With `COc1ccc(C(=CC(=O)N2CCOCC2)c2ccc(Cl)cc2)cc1OC`, the AC50 is 50 µM (active).

With `CCOP(=O)(NC(C)C)Oc1ccc(SC)c(C)c1` (stereo not given), the AC50 is 50 µM (active).

As for `CSc1nc(NC(C)C)nc(NC(C)C)n1`, the AC50 is 22.4 µM (active).

Take `CC1(C(=O)Nc2ccc(O)c(Cl)c2Cl)CCCCC1`: the AC50 is 67.2 µM (active).

Turning to `CCNc1nc(Cl)nc(NC(C)(C)C#N)n1`, the AC50 was 24.9 µM (active).

For `CNC(=O)ON=C(C)SC`, the compound was called inactive.

On to `Nc1c(Cl)cc([N+](=O)[O-])cc1Cl`, for which the AC50 was 7.36 µM (active).

On to `CC(COc1ccc(Oc2ccccc2)cc1)Oc1ccccn1` (stereo not given), for which the AC50 was 77.4 µM (active).

With `C#CC(C)(C)NC(=O)c1cc(Cl)cc(Cl)c1`, the AC50 is 33 µM (active).

For `CCCSP(=O)(OCC)Oc1ccc(Br)cc1Cl` (stereo not given), the AC50 was 29.4 µM (active).

As to `FC(F)C(F)(F)OCC(Cn1cncn1)c1ccc(Cl)cc1Cl` (stereo not given), the AC50 is 3.17 µM (active).

Consider `C[Si](Cn1cncn1)(c1ccc(F)cc1)c1ccc(F)cc1`, for which the AC50 was 5.08 µM (active).

Regarding `CCOP(=S)(OCC)Oc1cc(C)nc(C(C)C)n1`, the AC50 is 33 µM (active).

Turning to `CCCCN(CC)c1c([N+](=O)[O-])cc(C(F)(F)F)cc1[N+](=O)[O-]`, the AC50 is 35.4 µM (active).

Regarding `C#CCC1=C(C)C(OC(=O)C2C(C=C(C)C)C2(C)C)CC1=O` (stereo not given), the AC50 was 49.8 µM (active).

Turning to `CCOP(=S)(OCC)Oc1ccc([N+](=O)[O-])cc1`, the concentration at half-maximal activity (AC50) is 15.4 µM (active).

As to `CCCSP(=O)(OCC)SCCC`, the AC50 is 40.8 µM (active).

For the compound `Cc1ccn2nc(S(=O)(=O)Nc3c(F)cccc3F)nc2n1`, the call was inactive.

Read-out in a further test: CFLAR gene, CFLAR (gene 8837)
Briefly: LTEA_HepaRG_CFLAR: Life Technologies and Expression Analysis (LTEA) Assay for CFLAR gene using HepaRG (AID 2283455). To be noted: mRNA level, 48 h; actives raise or lower the signal. In short, it runs like this:
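Transcript level by qRT-PCR (normalized to ACTB, GAPDH and POLR2A) after 48 h chemical exposure of HepaRG cells, top concentration 100 uM with half-log steps, 0.5% DMSO vehicle, duplicates; fitted bidirectionally against DMSO baseline.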
Turning to `COc1cccc(C(=O)NN(C(=O)c2cc(C)cc(C)c2)C(C)(C)C)c1C`, the result was inactive.

On to `O=C(O)c1cc(Oc2ccc(C(F)(F)F)cc2Cl)ccc1[N+](=O)[O-]`, for which the call was inactive.

On to `Cc1cc(C2CC2)nc(Nc2ccccc2)n1`, for which the compound was classed as inactive.

`CNC(=O)Oc1cccc2c1OC(C)(C)O2`: the compound was classed as inactive.

Take `CC(C1CC1)C(O)(Cn1cncn1)c1ccc(Cl)cc1` (stereo not given): the outcome was inactive.

For the compound `CSc1nnc(C(C)(C)C)c(=O)n1N`, the result was inactive.

On to `CCCOCC(=Nc1ccc(Cl)cc1C(F)(F)F)n1ccnc1`, for which the AC50 was 50 µM (active).

For `COP(=O)(NC(C)=O)SC` (stereo not given), the call was inactive.

For `CCOC(=O)COc1cc(-c2nn(C)c(OC(F)F)c2Cl)c(F)cc1Cl`, the compound was called inactive.

With `CN(C)C(=O)Nc1cccc(C(F)(F)F)c1`, the compound was called inactive.

As for `Nc1nc(N)nc(NC2CC2)n1`, the compound was called inactive.

Regarding `CN(C)NC(=O)CCC(=O)O`, the compound was called inactive.

On to `CNC(=O)ON=C(SC)C(=O)N(C)C`, for which the outcome was inactive.

In the case of `CCc1cccc(C)c1N(C(=O)CCl)C(C)COC` (stereo not given), the outcome was inactive.

Consider `CCOP(=S)(OCC)Oc1ccc2c(C)c(Cl)c(=O)oc2c1`, for which the result was inactive.

Consider `CNc1cnn(-c2cccc(C(F)(F)F)c2)c(=O)c1Cl`, for which the call was inactive.

In the case of `CC(C)[C@H](C(=O)O[C@H](C#N)c1cccc(Oc2ccccc2)c1)c1ccc(Cl)cc1`, the call was inactive.

On to `COc1ccc(C(=CC(=O)N2CCOCC2)c2ccc(Cl)cc2)cc1OC`, for which the compound was classed as inactive.

Turning to `CCOP(=O)(NC(C)C)Oc1ccc(SC)c(C)c1` (stereo not given), the compound was called inactive.

`CSc1nc(NC(C)C)nc(NC(C)C)n1`: the call was inactive.

As to `CC1(C(=O)Nc2ccc(O)c(Cl)c2Cl)CCCCC1`, the call was inactive.

For the compound `CCNc1nc(Cl)nc(NC(C)(C)C#N)n1`, the result was inactive.

Regarding `CNC(=O)ON=C(C)SC`, the result was inactive.

As for `Nc1c(Cl)cc([N+](=O)[O-])cc1Cl`, the AC50 is 17.7 µM (active).

For `CC(COc1ccc(Oc2ccccc2)cc1)Oc1ccccn1` (stereo not given), the outcome was inactive.

`C#CC(C)(C)NC(=O)c1cc(Cl)cc(Cl)c1`: the compound was called inactive.

Consider `CCCSP(=O)(OCC)Oc1ccc(Br)cc1Cl` (stereo not given), for which the call was inactive.

`FC(F)C(F)(F)OCC(Cn1cncn1)c1ccc(Cl)cc1Cl` (stereo not given): the AC50 was 78.4 µM (active).

On to `C[Si](Cn1cncn1)(c1ccc(F)cc1)c1ccc(F)cc1`, for which the AC50 is 50 µM (active).

In the case of `CCOP(=S)(OCC)Oc1cc(C)nc(C(C)C)n1`, the outcome was inactive.

With `CCCCN(CC)c1c([N+](=O)[O-])cc(C(F)(F)F)cc1[N+](=O)[O-]`, the compound was classed as inactive.

As for `C#CCC1=C(C)C(OC(=O)C2C(C=C(C)C)C2(C)C)CC1=O` (stereo not given), the compound was classed as inactive.

As for `CCOP(=S)(OCC)Oc1ccc([N+](=O)[O-])cc1`, the compound was called inactive.

`CCCSP(=O)(OCC)SCCC`: the result was inactive.

As for `Cc1ccn2nc(S(=O)(=O)Nc3c(F)cccc3F)nc2n1`, the outcome was inactive.

The record behind these values is PubChem BioAssay (EPA / NIEHS).
